Data as given in PubChem BioAssay.
Active and inactive are the calls of the source.

Key:
[1] = compounds binding Alexa647 anti-His antibody – biochemical, small-molecule microarray, 635 nm fluorescence, artefact control for SMM control protein annotation, primary screen (AID 1128); details: higher = more signal;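 further: score merges feature fluorescence with signal-to-noise for each printed compound spot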
[2] = tested on: Human papillomavirus type 1a E7 protein (residues 1-88); assay: HPV1a E7 small-molecule binders, primary screen, biochemical, small-molecule microarray, residues 1-88, 635 nm (AID 1129); details: small-molecule microarray binding, fluorescence 635 nm; higher = more signal
[3] = molecular target: Focal adhesion kinase 1 (Homo sapiens) (UniProt Q05397); assay: PTK2 protein binding on printed compound slides – biochemical, small-molecule microarray, 635/667 nm fluorescence, BSA, DTT, primary screen (AID 1130); details: 635 nm fluorescence, higher = more signal;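 further: composite of spot emission at 667 nm and signal to noise over triplicate slides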
[4] = tested on: Fibrinogen (Alexa647-labelled); assay: Alexa647-fibrinogen binding to printed small molecules – biochemical, small-molecule microarray, 635/667 nm fluorescence, artefact control for SMM control-protein annotation, profiling panel (AID 1131); details: fibrinogen-A647 binding fluorescence, higher = more signal;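 further: z-score merges 667 nm fluorescence with per-spot signal-to-noise over triplicate slides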
[5] = molecular target: Follistatin (Homo sapiens) (UniProt P19883); assay: FST protein binding to printed compounds – biochemical, small-molecule microarray, 635/667 nm fluorescence, primary screen (AID 1132); details: 635 nm fluorescence, higher = more signal
[6] = molecular target: Fibroblast growth factor 2 (Homo sapiens) (UniProt P09038); assay: basic fibroblast growth factor binding to printed compounds – biochemical, small-molecule microarray, 635/667 nm fluorescence, primary screen (AID 1133); details: FGF2, fluorescence 635/667, higher = more signal
[7] = JC-1 mitochondrial potential readout, lung cancer cells – cell-based, A549, JC-1 fluorescence, basal, 24 h, 100 nL, profiling panel (AID 1138); details: higher = more signal;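 further: A549 lung adenocarcinoma cells under basal conditions with no added stimulus; test concentration not given here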
Lefty1 = Lefty1 protein binding to printed compounds – biochemical, small-molecule microarray, 635/667 nm fluorescence, primary screen (AID 1139); details: fluorescence 635/667, higher = more signal
[8] = tested on: wheat germ agglutinin (Triticum aestivum), Alexa647-labelled; assay: Alexa647-WGA lectin binding to printed small molecules – biochemical, small-molecule microarray, 635/667 nm fluorescence, artefact control for SMM control-protein annotation, profiling panel (AID 1140); details: WGA-A647 binding, 635 nm fluorescence, higher = more signal;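 further: score merges 667 nm feature emission with signal to noise over triplicate slides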
[9] = molecular target: Luciferin 4-monooxygenase (Photinus pyralis) (UniProt P08659); assay: inhibition of purified Photinus pyralis luciferase – biochemical, luminescence, purified enzyme, 2006 set, primary screen (AID 1141); details: purified firefly luciferase, SteadyGlo luminescence, 30 min; higher = more signal, called active from +8 up or from −8 down;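 further: cell-free assay with purified firefly luciferase at 100 ng per well in PBS; test concentration not given here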
Sequence of Luciferin 4-monooxygenase (Photinus pyralis) (P08659 whole entry, looked up): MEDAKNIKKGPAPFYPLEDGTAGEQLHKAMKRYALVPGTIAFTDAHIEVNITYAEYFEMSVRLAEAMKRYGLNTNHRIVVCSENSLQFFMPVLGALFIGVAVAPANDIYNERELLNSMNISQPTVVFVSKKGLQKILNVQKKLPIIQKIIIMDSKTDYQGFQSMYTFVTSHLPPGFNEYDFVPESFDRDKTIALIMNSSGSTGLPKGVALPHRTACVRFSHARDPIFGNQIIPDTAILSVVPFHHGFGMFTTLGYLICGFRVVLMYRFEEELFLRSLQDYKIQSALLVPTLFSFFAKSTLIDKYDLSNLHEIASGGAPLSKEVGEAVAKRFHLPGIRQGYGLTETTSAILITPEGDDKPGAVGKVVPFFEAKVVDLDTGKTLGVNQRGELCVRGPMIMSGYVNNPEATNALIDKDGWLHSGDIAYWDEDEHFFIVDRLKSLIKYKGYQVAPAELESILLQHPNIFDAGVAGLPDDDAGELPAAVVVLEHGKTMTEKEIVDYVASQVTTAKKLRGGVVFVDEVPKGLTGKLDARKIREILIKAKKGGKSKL

Sequence of Focal adhesion kinase 1 (Homo sapiens) (Q05397 whole entry, looked up): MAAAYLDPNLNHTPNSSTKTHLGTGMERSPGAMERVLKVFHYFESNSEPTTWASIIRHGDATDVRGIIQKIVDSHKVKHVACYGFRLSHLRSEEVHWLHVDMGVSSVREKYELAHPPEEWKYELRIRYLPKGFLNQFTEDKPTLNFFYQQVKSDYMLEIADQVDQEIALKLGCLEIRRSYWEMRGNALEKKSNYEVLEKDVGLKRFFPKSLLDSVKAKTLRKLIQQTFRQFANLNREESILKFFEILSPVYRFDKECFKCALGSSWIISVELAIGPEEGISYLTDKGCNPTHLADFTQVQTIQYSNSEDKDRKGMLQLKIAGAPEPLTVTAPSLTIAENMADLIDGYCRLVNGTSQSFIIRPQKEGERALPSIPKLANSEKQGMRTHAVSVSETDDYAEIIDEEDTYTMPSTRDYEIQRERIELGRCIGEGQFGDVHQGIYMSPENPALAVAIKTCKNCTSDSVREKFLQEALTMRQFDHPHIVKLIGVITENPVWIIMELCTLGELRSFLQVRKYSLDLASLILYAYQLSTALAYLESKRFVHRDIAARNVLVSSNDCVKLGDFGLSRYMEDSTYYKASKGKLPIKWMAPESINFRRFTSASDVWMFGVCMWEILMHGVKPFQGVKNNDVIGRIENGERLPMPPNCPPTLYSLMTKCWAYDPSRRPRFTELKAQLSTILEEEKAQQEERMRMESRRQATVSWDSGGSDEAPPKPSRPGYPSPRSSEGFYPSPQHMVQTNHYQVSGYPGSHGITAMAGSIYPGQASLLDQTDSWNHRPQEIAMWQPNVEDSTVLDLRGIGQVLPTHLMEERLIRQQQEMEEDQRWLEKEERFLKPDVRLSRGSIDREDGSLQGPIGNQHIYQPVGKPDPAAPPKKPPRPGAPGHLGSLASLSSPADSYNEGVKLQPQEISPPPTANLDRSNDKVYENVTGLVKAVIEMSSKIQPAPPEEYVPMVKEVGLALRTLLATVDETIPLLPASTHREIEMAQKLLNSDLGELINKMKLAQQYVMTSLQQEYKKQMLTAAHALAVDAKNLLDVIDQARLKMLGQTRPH
Sequence of Fibroblast growth factor 2 (Homo sapiens) (P09038 whole entry, looked up): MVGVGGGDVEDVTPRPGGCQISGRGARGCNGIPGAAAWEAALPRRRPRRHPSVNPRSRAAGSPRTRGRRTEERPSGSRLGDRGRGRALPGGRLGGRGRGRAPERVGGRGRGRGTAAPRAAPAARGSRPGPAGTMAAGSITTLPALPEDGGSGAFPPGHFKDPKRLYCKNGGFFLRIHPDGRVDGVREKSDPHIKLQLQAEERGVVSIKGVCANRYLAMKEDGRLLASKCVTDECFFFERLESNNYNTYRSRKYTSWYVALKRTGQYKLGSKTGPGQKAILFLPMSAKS
Sequence of Follistatin (Homo sapiens) (P19883 whole entry, looked up): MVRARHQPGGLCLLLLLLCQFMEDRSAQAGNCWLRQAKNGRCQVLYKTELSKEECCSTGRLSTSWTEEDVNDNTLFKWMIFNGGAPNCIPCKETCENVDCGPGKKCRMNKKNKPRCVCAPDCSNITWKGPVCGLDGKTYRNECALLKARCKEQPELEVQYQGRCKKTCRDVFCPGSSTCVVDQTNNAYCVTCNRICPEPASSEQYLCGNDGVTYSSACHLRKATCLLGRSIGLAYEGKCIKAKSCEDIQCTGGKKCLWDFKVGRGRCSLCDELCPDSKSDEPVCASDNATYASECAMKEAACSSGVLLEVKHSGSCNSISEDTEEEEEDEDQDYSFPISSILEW

SMILES	composite z-score [1]	composite z-score [2]	composite z-score [3]	composite z-score [4]	composite z-score [5]	composite z-score [6]	z-score [7]	composite z-score (Lefty1)	composite z-score [8]	z-score [9]
C=CC[C@H](OC(=O)Nc1ccc(SC)cc1)c1ccc(OCCO)cc1	0.299	-0.444	-0.452	-1.96	0.734	0.144	0.08	0.34	0.61	-1.93 (inactive)
O=C1C2C=CC(C(O)c3cccc(O)c3)N(Nc3ccccc3)C2C(=O)N1c1ccccc1 (stereo not given)	0.811	0.452	0.0964	0.881	0.323	-0.202	-0.319	-0.199	0.0207	0.509 (inactive)
C=CCNC(=O)[C@H]1[C@@H]2C(=O)O[C@@H](c3ccccc3)[C@@H](c3ccccc3)N2[C@@H](c2ccc(OCCO)cc2)[C@]12C(=O)N(C(=O)OCCOC)c1ccc(C#Cc3ccc(OC)cc3)cc12	1.25	1.15	0.0069	0.904	1.22	0.714	-1.59	0.544	0.719	-1.51 (inactive)
CCc1cccc(NC(=O)O[C@H]2[C@H](OC(=O)Nc3ccccc3)[C@H](OC(=O)Nc3ccccc3)[C@@H](OC)O[C@@H]2CO)c1	1.14	1.26	1.53	0.571	1.16	0.216	-1.55	0.0478	0.751	0.234 (inactive)
O=C1OCCC/C=C\[C@H]2OC34C=CCN(c5ccc6ccccc6c5)C(=O)[C@H]3N(CCCO)C(=O)[C@@H]4C12 (stereo not given in full)	1.09	-0.0247	0.984	-1.07	-0.45	-0.755	0.333	-0.345	0.576	-0.183 (inactive)
COc1cc(C(O)C2C=CC3C(=O)N(Cc4ccccc4)C(=O)C3N2n2cnnc2)cc(OC)c1OC (stereo not given)	0.941	0.869	0.498	0.912	0.448	0.405	-0.417	-0.493	1.15	-2.17 (inactive)
CCCNC(=O)[C@@]1(Sc2ccc(C)cc2)CC(=O)N(C(C)C)[C@@H]1c1ccc(CO)cc1I	-0.139	-0.435	-0.288	-0.678	-1.21	-1.5	0.794	-1.96	-0.831	-0.121 (inactive)
COC(=O)C1=CC(CCCO)=CC(c2ccc(CN3CCCC3)cc2)N(Cc2cc3c(cc2Br)OCO3)C=C1C(=O)OC (stereo not given)	0.676	1.22	0.473	1.02	1.2	0.918	0.0526	0.514	1	0.197 (inactive)
COc1ccc([Si](C)(C)[C@H]2[C@H](CCO)O[C@@]3(C(=O)N(Cc4ccccc4)c4ccc(N5CCOC5=O)cc43)[C@@H]2C)cc1	0.783	0.981	0.0096	0.773	0.701	1.11	0.571	0.385	0.986	0.446 (inactive)
COc1ccc(C(O)C2C=CC3C(=O)N(c4ccccc4)C(=O)C3N2Nc2ccccc2F)cc1 (stereo not given)	2.35	1.18	0.616	0.918	0.244	-0.276	-0.652	-0.2	0.265	1.31 (inactive)
[N-]=[N+]=Nc1ccccc1C[C@]1(C(=O)NCc2ccccc2)COC(c2ccc(OCCCO)cc2)=N1	1.39	1.2	0.467	0.963	1.16	0.17	1.85	0.556	1.14	-5.16 (inactive)
COc1ccc(C#Cc2ccc3c(c2)[C@]2(C(=O)N3)[C@H](c3ccc(OCCO)cc3)N3[C@H](c4ccccc4)[C@H](c4ccccc4)OC(=O)[C@H]3[C@@H]2C(=O)N2CCc3cc(OC)c(OC)cc3C2)cc1	0.78	1.18	0.946	0.532	1.44	1.49	-1.14	1.17	0.863	-0.922 (inactive)
O=C(CS)NCCCCCNC(=O)[C@@H]1C[C@@H]2C(=O)N[C@@H](Cc3ccccc3)C(=O)N2[C@@H]1c1cccc(OCCO)c1	0.768	1.24	0.334	0.284	1.39	1.6	0.296	0.4	0.288	-1.97 (inactive)
Cc1ccc([C@H]2C(C(=O)O)=C[C@@H](C(C)(C)C)N2S(=O)(=O)c2ccc(C)cc2)cc1	1.28	1.24	0.664	0.999	0.802	0.557	-0.918	0.367	1.3	1.48 (inactive)
COCC(=C=CC[C@@H](O)c1ccc(OCCO)cc1)CCO	0.656	0.529	0.17	-0.97	1.08	0.517	0.721	0.993	1.27	-0.776 (inactive)
O=C1O[C@H](c2ccccc2)[C@H](c2ccccc2)N2[C@H]1[C@@H](C(=O)Nc1nc3ccccc3s1)[C@]1(C(=O)Nc3ccc(C#CC4=CCCCC4)cc31)[C@H]2c1ccc(O)cc1	0.41	1.18	-0.145	0.921	1.12	0.355	-1.83	0.844	0.191	0.128 (inactive)

SMILES	composite z-score [1]	composite z-score [2]	composite z-score [3]	composite z-score [4]	composite z-score [5]	composite z-score [6]	z-score [7]	composite z-score (Lefty1)	composite z-score [8]	z-score [9]
NC(=O)[C@H]1[C@@H]2C(=O)O[C@@H](c3ccccc3)[C@@H](c3ccccc3)N2[C@@H](c2ccc(O)cc2)[C@]12C(=O)Nc1ccc(C#CC3=CCCCC3)cc12	2.5	1.2	0.985	0.587	0.959	-0.004	-1.96	0.542	0.548	-0.784 (inactive)
O=C1C2C=CC(C(O)c3ccc4c(c3)OCO4)N(Nc3ccccc3)C2C(=O)N1c1ccccc1 (stereo not given)	0.496	1.21	0.617	0.979	1.03	-0.337	0.279	0.153	0.942	0.465 (inactive)
CCOC(=O)C=Cc1ccccc1O	0.712	0.923	-0.0156	0.881	0.79	0.292	-1.47	0.175	0.404	-0.532 (inactive)
C=CCNC(=O)[C@@H]1[C@H]2C(=O)O[C@H](c3ccccc3)[C@H](c3ccccc3)N2[C@H](c2ccc(O)cc2)[C@@]12C(=O)N(C(=O)OCCOC)c1ccc(C#CCCO)cc12	1.45	0.779	0.863	0.389	1.19	1.25	0.703	0.531	0.862	-0.52 (inactive)
COc1ccc([Si](C)(C)[C@H]2[C@H](CCO)O[C@@]3(C(=O)N(Cc4ccccc4)c4ccc(N5C(=O)c6ccccc6Oc6ccccc65)cc43)[C@@H]2C)cc1	0.814	0.885	-0.21	-0.0167	-0.4	1.02	0.616	-0.204	1.23	0.666 (inactive)
CCCCC(=C=CC[C@H](O)c1ccc(OCCO)cc1)C[C@H](O)c1cc(Cl)cc(Cl)c1O	0.323	0.606	0.0593	0.463	0.906	0.807	0.62	0.484	0.776	-1.39 (inactive)
CC(C)CNC(=O)[C@@H]1c2ccccc2C(=O)N(C2CCCCC2)[C@H]1c1ccc(CO)cc1	0.978	0.589	-0.292	-0.467	0.196	-0.184	1.83	-0.991	-0.321	-1.66 (inactive)
O=c1cccc(-c2ccco2)o1	0.645	0.471	0.082	0.476	1.3	0.879	-0.262	1.02	0.138	0.405 (inactive)
COCCOC(=O)N1C(=O)[C@@]2(c3cc(C#CCCO)ccc31)[C@H](C(=O)N1CCCCCCC1)[C@H]1C(=O)O[C@H](c3ccccc3)[C@H](c3ccccc3)N1[C@@H]2c1ccccc1OCCO	0.573	1.19	0.686	0.885	1.45	0.819	-0.971	1.41	1.25	-1.29 (inactive)
O=C1NC(=O)C2C1C=CC(C(O)c1ccccn1)N2Nc1ccc(Cl)cc1Cl (stereo not given)	0.713	0.676	0.473	0.717	0.101	0.0367	1.07	0.181	1.11	0.237 (inactive)
O=C1N(CCS(=O)(=O)c2ccccc2)Cc2ccccc2[C@@H]2OC(c3ccc(OCCCO)cc3)=N[C@]12CCS(=O)(=O)c1ccccc1	0.519	1.27	1.2	0.645	1.41	1.7	-1.19	0.783	0.817	-2.08 (inactive)
COCCOC(=O)N1C(=O)[C@@]2(c3cc(C#CCNC(N)=O)ccc31)[C@H](c1ccc(OCCO)cc1)N1[C@H](c3ccccc3)[C@H](c3ccccc3)OC(=O)[C@H]1[C@@H]2C(N)=O	1.11	1.14	0.31	0.663	0.926	0.258	-0.405	0.43	0.673	-1.83 (inactive)
C=C(/C(=C/C[C@H](OC(=O)c1ccncc1)c1ccccc1OCCO)c1cnc2ccccc2c1)C(C)C	1.23	1.22	0.374	0.958	1.39	1.42	0.707	1.39	0.846	-0.177 (inactive)
COCCOC(=O)N1C(=O)[C@@]2(c3cc(C#CCNC(N)=O)ccc31)[C@H](c1ccc(O)cc1)N1[C@H](c3ccccc3)[C@H](c3ccccc3)OC(=O)[C@H]1[C@@H]2C(=O)N1CCN(c2ncccn2)CC1	1.22	1.2	0.634	0.865	0.902	0.671	-1.91	0.707	0.991	-0.391 (inactive)
C=CCC(OC(C)=O)[C@@H]1[C@@H](N(Cc2ccc(-c3cccc(C(F)(F)F)c3)o2)C(=O)c2ccc(C)cc2)c2cc(OCCCO)ccc2N1C(=O)Cc1ccc(OC)cc1 (stereo not given in full)	-0.139	-0.269	-0.542	-0.366	1.02	-0.289	1.36	0.189	0.0232	0.147 (inactive)
COC(=O)C(CC#Cc1ccc2c(c1)[C@]1(C(=O)N2)[C@H](c2ccc(O)cc2)N2[C@H](c3ccccc3)[C@H](c3ccccc3)OC(=O)[C@H]2[C@@H]1C(=O)N1CCCCCCC1)C(=O)OC	0.792	1.23	1.47	0.945	1.43	1.4	1.21	0.966	1.35	-1.99 (inactive)
